Results filed as inconclusive are left out. The source made the active and inactive calls. Unless noted, the call rests on the fitted dose curve; in most records, active means well fitted curve in the direction sought with a large enough effect in the repeat runs; inconclusive means weak or mixed curves; inactive means no such curve, though single readings can be large; an effect the other way counts as inactive or inconclusive. Non-standard residues stand in square brackets, D forms with d. Residues, ends and D or L forms follow the SMILES beside them. pGlu = O=C1CC[C@@H](C(=O)O)N1; Thz = O=C(O)[C@@H]1CSCN1
Tests used:
[1] = qHTS assay to test for compound auto fluorescence at 535 nm (green) in HEK293 cells (AID 720680)
[2] = qHTS assay to test for compound auto fluorescence at 460 nm (blue) in HEK293 cell free culture (AID 720681)
How it was run: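 Test compounds were pinned into cell-free culture medium (DMEM with 10% FBS) and fluorescence was read directly at Ex/Em 405/460 nm. Signals were expressed as fluorescence equivalents of triamterene, with DMSO vehicle as control.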

[3] = qHTS assay to test for compound auto fluorescence at 535 nm (green) in HEK293 cell free culture (AID 720682)
How it was run: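 Intrinsic compound fluorescence is measured in culture medium containing 10% FBS, with excitation at 485 nm and detection at 535 nm, referenced to fluorescein.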

[4] = qHTS assay to test for compound auto fluorescence at 590 nm (red) in HEK293 cell free culture (AID 720683)
How it was run: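 Tox21 10K library compounds were pinned into cell-free DMEM with 10% FBS and fluorescence was read at excitation 540 nm. Activity is expressed as Rose Bengal sodium equivalency.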

[5] = qHTS assay to test for compound auto fluorescence at 590 nm (red) in HepG2 cell free culture (AID 720684)
How it was run: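 Readout: intrinsic compound fluorescence at 590 nm emission after 540 nm excitation, scaled to Rose Bengal sodium. Matrix was cell-free MEM with 10% FBS; DMSO vehicle wells served as control.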

[6] = qHTS assay to test for compound auto fluorescence at 460 nm (blue) in HepG2 cell free culture (AID 720685)
How it was run: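 Cell-free plates of MEM plus 10% FBS received 23 nL compound or DMSO vehicle; blue-channel (405/460 nm) intensity scored against triamterene as reference fluorophore.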

[7] = qHTS assay to test for compound auto fluorescence at 535 nm (green) in HepG2 cell free culture (AID 720686)
[8] = qHTS assay to test for compound auto fluorescence at 460 nm (blue) in HepG2 cells (AID 720687)
How it was run: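 Cells (2,000/well in MEM with 10% FBS) attached overnight at 37 C, then were exposed to compound or DMSO for 1 hr at 37 C, 5% CO2. Fluorescence read at Ex/Em 405/460 nm, expressed as triamterene-equivalent signal.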

[9] = target: Glucocorticoid receptor (Homo sapiens) (UniProt P04150); assay: qHTS assay to identify small molecule agonists of the glucocorticoid receptor (GR) signaling pathway (AID 720691; active means well fitted activation curve with a large enough effect in the signal ratio in the repeat runs, not every such curve was filed as active; the % refers to the signal ratio); details: GR-bla HeLa, beta-lactamase reporter ratio, 18 h; activation: at 62.4 µM (top of the series)
How it was run: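 Steps: seed GR-bla HeLa cells, incubate 4 h at 37 C/5% CO2; pin-transfer DMSO-dissolved compounds; incubate 18 h at 37 C; add LiveBLAzer B/G FRET substrate; after 2 h at room temperature, measure fluorescence.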

[10] = target: Glucocorticoid receptor (Homo sapiens) (UniProt P04150); assay: qHTS assay to identify small molecule antagonists of the glucocorticoid receptor (GR) signaling pathway (AID 720692; active means well fitted inhibition curve with a large enough effect in the signal ratio in the repeat runs, not every such curve was filed as active; the % refers to the signal ratio; further: potency means the concentration at half of the fitted maximal effect)
How it was run: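 Antagonism was scored as loss of dexamethasone-driven (5 nM final) reporter signal in HeLa cells bearing a glucocorticoid response element–beta-lactamase construct, after 18 h compound exposure at 37 C and 2 h FRET substrate loading.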

[11] = qHTS assay to identify small molecule antagonists of the glucocorticoid receptor (GR) signaling pathway - cell viability counter screen (AID 720693); further: nearly all actives have a fitted effect of over 55% in size; further: potency means the concentration at half of the fitted maximal effect
[12] = qHTS assay for identifying genotoxic compounds that show differential cytotoxicity against isogenic chicken DT40 cell lines with known DNA damage response pathways - wild type cell line (AID 743012); further: nearly all actives have a fitted effect of over 60% in size; further: potency means the concentration at half of the fitted maximal effect
How it was run: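 Cytotoxicity in repair-proficient parental chicken DT40 cells serves as the comparator for Rad54/Ku70- and Rev3-deficient lines. Cells were exposed to compounds for 40 h at 37 C/5% CO2, and ATP-based luminescence (CellTiter-Glo) measured viability.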

[13] = qHTS assay for identifying genotoxic compounds that show differential cytotoxicity against isogenic chicken DT40 cell lines with known DNA damage response pathways - Rev3 mutant cell line (AID 743014); further: nearly all actives have a fitted effect of over 55% in size; further: potency means the concentration at half of the fitted maximal effect
[14] = qHTS assay for identifying genotoxic compounds that show differential cytotoxicity against isogenic chicken DT40 cell lines with known DNA damage response pathways - Rad54/Ku70 mutant cell line (AID 743015); further: nearly all actives have a fitted effect of over 60% in size; further: potency means the concentration at half of the fitted maximal effect
[15] = qHTS assay to identify small molecule antagonists of the androgen receptor (AR) signaling pathway - cell viability counter screen (AID 743033; further: nearly all actives have a fitted effect of over 45% in size)
[16] = target: Androgen receptor (Homo sapiens) (UniProt P10275); assay: qHTS assay to identify small molecule antagonists of the androgen receptor (AR) signaling pathway (AID 743035; active means well fitted inhibition curve with a large enough effect in the signal ratio in the repeat runs, not every such curve was filed as active; the % refers to the signal ratio)
How it was run: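 Steps: seed AR-UAS-bla GripTite HEK293 cells, incubate 4 h at 37C; pin in test compound, then add agonist R1881; incubate 16 h at 37C; add LiveBLAzer B/G FRET substrate, 2 h at room temperature; read fluorescence.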

[17] = target: Androgen receptor (Homo sapiens) (UniProt P10275); assay: qHTS assay to identify small molecule agonists of the androgen receptor (AR) signaling pathway (AID 743036; active means well fitted activation curve with a large enough effect in the signal ratio in the repeat runs, with a control signal flat, not every such curve was filed as active; the % refers to the signal ratio)
How it was run: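 Agonist activity was scored by beta-lactamase reporter fluorescence in stably transfected HEK293 cells exposed to compounds for 16 h at 37C and 5% CO2. Substrate loading took 2 h at room temperature.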

[18] = target: Androgen receptor (Homo sapiens) (UniProt P10275); assay: qHTS assay to identify small molecule agonists of the androgen receptor (AR) signaling pathway using the MDA cell line (AID 743040; further: nearly all actives have a fitted effect of over 20% in size; further: potency means the concentration at half of the fitted maximal effect)
How it was run: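 Agonist activity is measured as luciferase luminescence in human MDA-kb2 cells whose MMTV reporter responds to both AR and GR. Compounds in DMSO incubate 16 h at 37C, 0% CO2, and ONE-Glo is read after 30 min.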

[19] = qHTS assay to identify small molecule antagonists of the androgen receptor (AR) signaling pathway using the MDA cell line - cell viability counter screen (AID 743041; further: nearly all actives have a fitted effect of over 45% in size)
How it was run: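 qHTS viability read-out; MDA-kb2 AR-luc; R1881-stimulated; 16 h exposure at 37C, 0% CO2; CellTiter-Fluor, 30 min; fluorescence intensity.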

[20] = target: Androgen receptor (Homo sapiens) (UniProt P10275); assay: qHTS assay to identify small molecule antagonists of the androgen receptor (AR) signaling pathway using the MDA cell line (AID 743042; further: nearly all actives have a fitted effect of over 55% in size; further: potency means the concentration at half of the fitted maximal effect)
How it was run: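 MDA-kb2 cells (human breast carcinoma, stably carrying an MMTV-luciferase reporter responsive to AR and GR) were plated at 3,000 cells/well and preincubated 5 hr at 37C, then given compound plus R1881 agonist for 16 h. ONE-Glo luminescence was read.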

Measured: Potency

Glucocorticoid receptor (Homo sapiens), sequence (P04150 whole entry, looked up): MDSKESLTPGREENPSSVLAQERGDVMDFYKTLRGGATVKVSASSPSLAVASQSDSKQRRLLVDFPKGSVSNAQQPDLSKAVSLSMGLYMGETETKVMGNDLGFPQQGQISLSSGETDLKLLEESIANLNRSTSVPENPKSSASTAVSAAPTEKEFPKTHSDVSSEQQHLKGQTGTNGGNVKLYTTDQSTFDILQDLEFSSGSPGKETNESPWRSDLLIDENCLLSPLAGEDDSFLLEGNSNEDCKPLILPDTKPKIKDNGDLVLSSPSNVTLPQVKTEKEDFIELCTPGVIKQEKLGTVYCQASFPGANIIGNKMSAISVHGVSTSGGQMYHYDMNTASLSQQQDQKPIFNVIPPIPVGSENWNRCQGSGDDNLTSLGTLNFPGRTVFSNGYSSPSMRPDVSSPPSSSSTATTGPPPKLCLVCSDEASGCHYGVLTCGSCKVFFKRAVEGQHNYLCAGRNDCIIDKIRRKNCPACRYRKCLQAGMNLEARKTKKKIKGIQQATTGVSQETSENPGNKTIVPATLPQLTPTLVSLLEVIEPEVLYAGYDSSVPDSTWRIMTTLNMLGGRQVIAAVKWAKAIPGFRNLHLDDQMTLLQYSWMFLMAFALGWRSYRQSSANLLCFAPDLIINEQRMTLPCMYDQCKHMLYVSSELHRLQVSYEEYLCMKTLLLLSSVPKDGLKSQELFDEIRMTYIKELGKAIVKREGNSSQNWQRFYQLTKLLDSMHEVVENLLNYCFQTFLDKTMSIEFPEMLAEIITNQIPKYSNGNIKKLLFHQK
Androgen receptor (Homo sapiens), sequence (P10275 whole entry, looked up): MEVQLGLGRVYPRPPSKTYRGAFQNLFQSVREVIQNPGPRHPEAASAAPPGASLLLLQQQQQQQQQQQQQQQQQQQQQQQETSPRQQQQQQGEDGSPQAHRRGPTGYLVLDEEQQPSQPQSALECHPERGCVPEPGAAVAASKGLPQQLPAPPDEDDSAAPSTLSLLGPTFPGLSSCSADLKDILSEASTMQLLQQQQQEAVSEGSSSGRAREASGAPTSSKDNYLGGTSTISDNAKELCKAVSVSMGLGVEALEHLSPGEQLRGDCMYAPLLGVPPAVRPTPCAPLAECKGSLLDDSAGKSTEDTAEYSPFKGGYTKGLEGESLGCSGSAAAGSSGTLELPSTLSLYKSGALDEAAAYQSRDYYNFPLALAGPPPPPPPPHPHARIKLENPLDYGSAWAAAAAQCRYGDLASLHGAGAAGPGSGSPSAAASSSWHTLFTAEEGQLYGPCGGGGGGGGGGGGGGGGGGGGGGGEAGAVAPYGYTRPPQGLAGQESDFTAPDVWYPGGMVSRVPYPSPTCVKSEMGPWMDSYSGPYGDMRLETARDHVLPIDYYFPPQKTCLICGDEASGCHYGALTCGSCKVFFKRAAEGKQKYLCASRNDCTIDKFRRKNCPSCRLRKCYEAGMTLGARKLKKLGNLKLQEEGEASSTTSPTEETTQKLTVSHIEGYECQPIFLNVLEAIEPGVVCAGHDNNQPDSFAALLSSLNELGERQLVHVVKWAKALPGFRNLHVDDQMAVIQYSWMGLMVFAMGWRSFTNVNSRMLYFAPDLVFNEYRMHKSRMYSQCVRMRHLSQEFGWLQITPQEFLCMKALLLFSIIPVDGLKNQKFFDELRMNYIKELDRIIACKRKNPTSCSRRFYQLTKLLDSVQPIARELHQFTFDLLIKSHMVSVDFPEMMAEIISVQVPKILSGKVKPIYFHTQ

CCOC(=O)CCC(=O)O[C@H]1[C@H](O[C@@H]2[C@@H](C)[C@H](O[C@H]3C[C@@](C)(OC)[C@@H](O)[C@H](C)O3)[C@@H](C)C(=O)O[C@H](CC)[C@@](C)(O)[C@H](O)[C@@H](C)C(=O)[C@H](C)C[C@@]2(C)O)O[C@H](C)C[C@@H]1N(C)C
inactive: all assays above

O=C1CC[C@@H](C(=O)N2CSC[C@H]2C(=O)O)N1 ([pGlu]-[Thz]-OH)
not listed: [18]
inactive: all other assays above

CC1(C)S[C@@H]2[C@H](NC(=O)[C@H](NC(=O)N3CCN(S(C)(=O)=O)C3=O)c3ccccc3)C(=O)N2[C@H]1C(=O)O
active: [18] 29.8 µM
not listed: [16] | [17]
inactive: all other assays above

O=C(O)c1nc(=O)[nH]c(=O)[nH]1
not listed: [16]
inactive: all other assays above

CC1=C[C@H](O)CC(C)(C)[C@H]1/C=C/C(C)=C/C=C/C(C)=C/C=C/C=C(C)/C=C/C=C(C)/C=C/C1=C(C)C[C@@H](O)CC1(C)C
active: [10] 23.9 µM | [12] 11.9 µM | [13] 18.8 µM | [14] 21.1 µM
not listed: [16] | [20]
inactive: all other assays above

OCC(O)COc1ccc(Cl)cc1 (stereo not given)
not listed: [16]
inactive: all other assays above

COC(F)(F)C(Cl)Cl
not listed: [16]
inactive: all other assays above

CC1(C)S[C@@H]2[C@H](NC(=O)C(C(=O)Oc3ccc4c(c3)CCC4)c3ccccc3)C(=O)N2[C@H]1C(=O)O (stereo not given in full)
not listed: [16]
inactive: all other assays above

CC(=O)O[C@H]1C[C@@]2(C)[C@@H](C[C@@H](O)[C@H]3[C@@]4(C)CC[C@@H](O)[C@@H](C)[C@@H]4CC[C@@]32C)/C1=C(\CCC=C(C)C)C(=O)O
not listed: [19]
inactive: all other assays above

CO[C@H]1C[C@@H]2CC[C@@H](C)[C@@](O)(O2)C(=O)C(=O)N2CCCC[C@H]2C(=O)O[C@H]([C@H](C)C[C@@H]2CC[C@@H](OCCO)[C@H](OC)C2)CC(=O)[C@H](C)/C=C(\C)[C@@H](O)[C@@H](OC)C(=O)[C@H](C)C[C@H](C)/C=C/C=C/C=C/1C
active: [10] 7.56 µM | [11] 23.9 µM | [12] 0.0094 µM | [13] 0.0075 µM | [14] 0.0168 µM | [20] 23.7 µM
not listed: [16] | [17] | [19]
inactive: all other assays above

OCC(O)CO
inactive: [1] | [2] | [3] | [4] | [5] | [6] | [7] | [8]

O.O=C([O-])CC([S-])C(=O)[O-].[Au+].[Na+].[Na+] (stereo not given)
not listed: [16] | [17] | [18] | [20]
inactive: all other assays above

CCCC(=O)Nc1c(I)cc(I)c(CC(CC)C(=O)O)c1I (stereo not given)
not listed: [16] | [17] | [18] | [20]
inactive: all other assays above

Cc1ccccc1
inactive: [1] | [2] | [3] | [4] | [5] | [6] | [7] | [8]
